# Test results taken from PubChem BioAssay (NCATS).
# Results filed as inconclusive are left out. A call without a number means that no potency is given here. Calls of active or inactive are those of the source. Calls follow the shape of the dose curve; as a rule, active = well fitted curve in the direction sought with a large enough effect; inconclusive = small, poorly fitted or top-dose-only effect, or another doubt; inactive = no such curve, though single readings can be large; an effect the other way counts as inactive or inconclusive.
# Assays:
# [1] = NS1 protein of Zika virus - qHTS assay to identify small molecule inhibitors in human HEK 293 cells (AID 1347053); also: nearly all actives have a fitted effect of over 55% in size; also: potency is read from the fitted curve at half-maximal effect
# In short: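 TR-FRET signal from two anti-ZIKV NS1 antibodies quantified NS1 in HEK 293 cells 24 h after MR766 infection at MOI = 0.5; compounds were added 1 h before virus. Uninfected cells and infected cells defined the NS1 normalization range.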
# [2] = qHTS of pediatric cancer cell lines to identify multiple opportunities for drug repurposing: Primary screen for TC32 cells (AID 1347089); also: nearly all actives have a fitted effect of over 60% in size; also: potency is read from the fitted curve at half-maximal effect
# In short: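 qHTS, TC32, 48 h drug treatment, CellTiter-Glo luminescence as a proxy for metabolically active cells; primary top concentration 46 µM (MIPE 11-pt, NPC 8-pt); confirmatory 11-pt.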
# [3] = qHTS of pediatric cancer cell lines to identify multiple opportunities for drug repurposing: Primary screen for DAOY cells (AID 1347090); also: nearly all actives have a fitted effect of over 55% in size; also: potency is read from the fitted curve at half-maximal effect
# In short: (§1)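 Viability measured as metabolically active cells via CellTiter-Glo luminescence following 48 hours of compound exposure, 11-point dilutions in confirmatory testing. 500-1,000 cells/well plated 5 hours before dosing; controls were DMSO and 2.3 µM bortezomib.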
# [4] = qHTS of pediatric cancer cell lines to identify multiple opportunities for drug repurposing: Primary screen for A673 cells (AID 1347092); also: nearly all actives have a fitted effect of over 45% in size; also: potency is read from the fitted curve at half-maximal effect
# In short: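 Luminescence from CellTiter-Glo, taken after 15 min at room temperature, served as the proxy for metabolically active cells following 48 h treatment. Both potency and efficacy were taken from curves fitted to the titration data.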
# [5] = qHTS of pediatric cancer cell lines to identify multiple opportunities for drug repurposing: Primary screen for SK-N-MC cells (AID 1347093); also: potency is read from the fitted curve at half-maximal effect
# In short: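 Metabolically active cells were quantified by ATP-dependent luminescence (CellTiter-Glo, 15 min at room temperature) following 48 h treatment. Cells had been plated at 500-1,000 per well and settled for 5 h beforehand.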
# [6] = qHTS of pediatric cancer cell lines to identify multiple opportunities for drug repurposing: Primary screen for BT-37 cells (AID 1347094); also: potency is read from the fitted curve at half-maximal effect
# In short: (§2)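 Plated cells (500-1,000 per well, growth media) were allowed to settle for 5 hours, treated with compound dilutions for 48 hours, then lysed with CellTiter-Glo for 15 min at room temperature before luminescence reading.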
# [7] = qHTS of pediatric cancer cell lines to identify multiple opportunities for drug repurposing: Primary screen for U-2 OS cells (AID 1347096); also: nearly all actives have a fitted effect of over 50% in size; also: potency is read from the fitted curve at half-maximal effect
# In short: (§3)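 Viability after 48 h compound treatment at 37C, 500-1,000 cells/well, read as ATP luminescence with CellTiter-Glo. Primary screens used 11-point (MIPE, 0.78 nM-46 µM) or 8-point (NPC, 0.59 nM-46 µM) final concentrations; follow-up screens used 11-point dilutions.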
# [8] = qHTS of pediatric cancer cell lines to identify multiple opportunities for drug repurposing: Primary screen for BT-12 cells (AID 1347101); also: nearly all actives have a fitted effect of over 25% in size; also: potency is read from the fitted curve at half-maximal effect
# In short: (§4)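 Cells (500-1,000/well) rested 5 h, then received compounds for 48 h; metabolically active cells were measured by CellTiter-Glo luminescence. Final concentrations spanned up to 46 µM (MIPE, 11-point) or 0.59 nM-46 µM (NPC, 8-point) in primary screens, 11-point in follow-ups.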
# [9] = qHTS of pediatric cancer cell lines to identify multiple opportunities for drug repurposing: Primary screen for OHS-50 cells (AID 1347103); also: nearly all actives have a fitted effect of over 40% in size; also: potency is read from the fitted curve at half-maximal effect
# In short: as §4
# [10] = qHTS of pediatric cancer cell lines to identify multiple opportunities for drug repurposing: Primary screen for RD cells (AID 1347104); also: nearly all actives have a fitted effect of over 55% in size; also: potency is read from the fitted curve at half-maximal effect
# In short: as §2
# [11] = qHTS of pediatric cancer cell lines to identify multiple opportunities for drug repurposing: Primary screen for NB-EBc1 cells (AID 1347095); also: potency is read from the fitted curve at half-maximal effect
# In short: as §2
# [12] = qHTS of pediatric cancer cell lines to identify multiple opportunities for drug repurposing: Primary screen for Saos-2 cells (AID 1347097); also: nearly all actives have a fitted effect of over 40% in size; also: potency is read from the fitted curve at half-maximal effect
# In short: as §2
# [13] = qHTS of pediatric cancer cell lines to identify multiple opportunities for drug repurposing: Primary screen for SK-N-SH cells (AID 1347098); also: nearly all actives have a fitted effect of over 65% in size; also: potency is read from the fitted curve at half-maximal effect
# In short: as §4
# [14] = qHTS of pediatric cancer cell lines to identify multiple opportunities for drug repurposing: Primary screen for Rh18 cells (AID 1347102); also: nearly all actives have a fitted effect of over 65% in size; also: potency is read from the fitted curve at half-maximal effect
# In short: as §3
# [15] = qHTS of pediatric cancer cell lines to identify multiple opportunities for drug repurposing: Primary screen for MG 63 (6-TG R) cells (AID 1347105); also: nearly all actives have a fitted effect of over 50% in size; also: potency is read from the fitted curve at half-maximal effect
# In short: as §2
# [16] = qHTS of pediatric cancer cell lines to identify multiple opportunities for drug repurposing: Primary screen for LAN-5 cells (AID 1347100); also: potency is read from the fitted curve at half-maximal effect
# In short: as §3
# [17] = qHTS of pediatric cancer cell lines to identify multiple opportunities for drug repurposing: Primary screen for NB1643 cells (AID 1347099); also: nearly all actives have a fitted effect of over 50% in size; also: potency is read from the fitted curve at half-maximal effect
# In short: as §2
# [18] = qHTS of pediatric cancer cell lines to identify multiple opportunities for drug repurposing: Primary screen for SJ-GBM2 cells (AID 1347091)
# In short: as §1
SMILES,Potency [1],Potency [2],Potency [3],Potency [4],Potency [5],Potency [6],Potency [7],Potency [8],Potency [9],Potency [10],Potency [11],Potency [12],Potency [13],Potency [14],Potency [15],Potency [16],Potency [17],Potency [18]
O=C(O)c1ccc(-c2cc3cccnc3c(-c3ccc4nonc4c3)n2)cc1,23.5 µM (active),inactive,inactive,18.7 µM (active),3.32 µM (active),24.3 µM (active),inactive,27.3 µM (active),27.3 µM (active),26.4 µM (active),,,,,,,,
CC(C)(Cc1ccc2ccccc2c1)NC[C@@H](O)COc1cccc(Cl)c1C#N,inactive,inactive,inactive,14.8 µM (active),,19.3 µM (active),inactive,,inactive,inactive,2.35 µM (active),inactive,24.1 µM (active),inactive,inactive,,,
CC(C)C[C@H](CC(=O)O)C(=O)N[C@@H](Cc1c[nH]c2ccccc12)C(=O)N[C@@H](C)c1ccccc1,inactive,inactive,inactive,1.87 µM (active),1.66 µM (active),3.06 µM (active),inactive,,,inactive,1.05 µM (active),,,inactive,inactive,,,
CC[C@@H]1C=C(C)C[C@H](C)C[C@H](OC)[C@H]2O[C@@](O)(C(=O)C(=O)N3CCCC[C@@H]3C(=O)O[C@H](C(C)=C[C@@H]3CC[C@H](Cl)[C@H](OC)C3)[C@H](C)[C@@H](O)CC1=O)[C@H](C)C[C@H]2OC,23.5 µM (active),inactive,inactive,,11.8 µM (active),,inactive,,8.63 µM (active),,,9.35 µM (active),inactive,,inactive,11.8 µM (active),,
C[N+]1(C)[C@@H]2CC(OC(=O)[C@H](CO)c3ccccc3)C[C@H]1[C@H]1O[C@@H]12 (stereo partly specified),inactive,inactive,inactive,inactive,inactive,inactive,inactive,inactive,inactive,inactive,inactive,inactive,inactive,,inactive,inactive,,
COc1cc(NC(=O)c2ccc(-c3ccc(Cl)cc3)o2)cc(OC)c1,inactive,inactive,2.96 µM (active),7.43 µM (active),1.32 µM (active),,,inactive,inactive,,inactive,inactive,1.52 µM (active),,7.43 µM (active),,6.62 µM (active),
NS(=O)(=O)c1cccc2c1C(=O)c1cccc(O)c1C2=O,3.32 µM (active),inactive,0.935 µM (active),0.372 µM (active),0.935 µM (active),0.432 µM (active),0.59 µM (active),0.273 µM (active),0.769 µM (active),0.526 µM (active),0.833 µM (active),0.264 µM (active),30.4 µM (active),0.743 µM (active),2.35 µM (active),,1.05 µM (active),
Cc1c[nH]c(C=C2C(=O)Nc3ccccc32)c1CCC(=O)O,inactive,inactive,inactive,,inactive,inactive,inactive,inactive,,inactive,,,24.1 µM (active),,,18.7 µM (active),,
O=C1NC(=O)C(=Cc2ccc3c(c2)OC(F)(F)O3)S1,inactive,inactive,23.5 µM (active),,3.32 µM (active),,,,,,,,12.1 µM (active),,,,,
O=C(O)C=Cc1ccc(O)c(O)c1,inactive,inactive,7.43 µM (active),11.8 µM (active),2.64 µM (active),,,,,33.2 µM (active),,23.5 µM (active),24.1 µM (active),inactive,inactive,3.72 µM (active),20.9 µM (active),
COC1CCC(N(C(=O)C2CCC(C)CC2)c2cc(C3=CCCCC3)sc2C(=O)O)CC1 (stereo unspecified),inactive,inactive,inactive,inactive,23.5 µM (active),inactive,inactive,inactive,inactive,,,inactive,inactive,inactive,inactive,inactive,23.5 µM (active),
N#CC(=C(N)Sc1ccccc1N)C(C#N)=C(N)Sc1ccccc1N,inactive,inactive,23.5 µM (active),2.35 µM (active),2.96 µM (active),,inactive,,27.3 µM (active),5.26 µM (active),inactive,29.6 µM (active),,,,,,
O=C(Nc1ccccc1-c1cn2c(CN3CCNCC3)csc2n1)c1cnc2ccccc2n1,inactive,inactive,23.5 µM (active),18.7 µM (active),,27.3 µM (active),inactive,,27.3 µM (active),33.2 µM (active),inactive,,inactive,,23.5 µM (active),20.9 µM (active),13.2 µM (active),
COc1cc(O)c2c(c1)C(=O)c1cc(C)cc(O)c1C2=O,inactive,inactive,inactive,inactive,inactive,inactive,inactive,inactive,inactive,inactive,inactive,,inactive,inactive,,inactive,inactive,
Cc1cccc(C)c1OCC(C)N (stereo unspecified),inactive,inactive,inactive,inactive,inactive,inactive,inactive,inactive,inactive,inactive,inactive,,inactive,inactive,inactive,inactive,inactive,
Clc1ccc(-c2nc3sccn3c2C=NOCc2ccc(Cl)c(Cl)c2)cc1,inactive,inactive,inactive,,,inactive,inactive,inactive,inactive,inactive,,,,,,,,inactive
CON=C(C(=O)N[C@@H]1C(=O)N2C(C(=O)OCOC(=O)C(C)(C)C)=C(C=Cc3scnc3C)CS[C@H]12)c1csc(N)n1,inactive,inactive,inactive,,18.7 µM (active),inactive,inactive,inactive,inactive,inactive,inactive,inactive,inactive,inactive,,inactive,,
CC(C)n1nc(-c2ccc3oc(N)nc3c2)c2c(N)ncnc21,0.0209 µM (active),0.0117 µM (active),0.0148 µM (active),0.0037 µM (active),0.001 µM (active),0.0043 µM (active),0.148 µM (active),0.306 µM (active),0.0012 µM (active),0.0296 µM (active),0.0132 µM (active),0.935 µM (active),21.5 µM (active),,0.0007 µM (active),18.7 µM (active),,
